From PubChem BioAssay (NCI)
About 79,000 compounds went through this panel and 15% of them were active in at least one assay; those are over-represented in the sample as a whole. Rule as the data show it: active = growth inhibition above about 70%; inactive = the rest.

How the values were obtained:
[1] = NCI Yeast Anticancer Drug Screen. Data for the rad50 strain (AID 155);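 also: 0% = growth of vehicle-only cultures of the same strain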; conditions: S. cerevisiae rad50 strain growth inhibition; at 50.0 µM; active compounds read high
In short: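 Compounds were tested on a yeast strain with an engineered DNA damage repair alteration; the reported value is growth inhibition normalised to vehicle treatment.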

[2] = NCI Yeast Anticancer Drug Screen. Data for the mec2-1 strain (AID 157); conditions: S. cerevisiae mec2-1 strain, at 50.0 µM, active compounds read high
In short: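 Test agents were screened against the mec2-1 yeast strain, with defined DNA repair or cell cycle alteration. Growth was scored as inhibition against vehicle-only controls.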

[3] = NCI Yeast Anticancer Drug Screen. Data for the sgs1 mgt1 strain (AID 161);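 also: 0% = growth of cultures given vehicle only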; conditions: S. cerevisiae sgs1 mgt1 strain, at 50.0 µM, active compounds read high
In short: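 Inhibition of yeast growth, normalised to vehicle-treated controls, is reported for a strain bearing genetic alterations in DNA damage repair.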

[4] = NCI Yeast Anticancer Drug Screen. Data for the cln2 rad14 strain (AID 165);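 also: 0% = growth equal to vehicle treated cultures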; conditions: S. cerevisiae cln2 rad14 strain, at 50.0 µM, active compounds read high
In short: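 Growth of compound-exposed yeast (cln2 rad14 genotype) measured and expressed as inhibition relative to vehicle.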

[5] = NCI Yeast Anticancer Drug Screen. Data for the bub3 strain (AID 167); conditions: S. cerevisiae bub3 mutant strain, at 50.0 µM, active compounds read high
In short: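 Growth of a checkpoint-deficient yeast mutant is measured after compound exposure. Values represent inhibition relative to vehicle.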

[6] = NCI Yeast Anticancer Drug Screen. Data for the mlh1 rad18 strain (AID 175); conditions: S. cerevisiae mlh1 rad18 strain growth inhibition; at 50.0 µM; active compounds read high
In short: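 In this whole-cell yeast screen, a strain with altered DNA damage repair is challenged with compound, and its growth is measured against matched vehicle-treated controls.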

Measured: growth inhibition

O=c1c2c3c(sc2nc2n1N=CN(c1ccc(F)cc1)C2)CCCC3
inactive: [1] 4.95% | [2] -1.9% | [3] 2.4% | [4] -8.3% | [5] -1.05% | [6] -5.9%

CC(=O)OC1(C#N)CCCCC1
inactive: [1] 5.7% | [2] -2.3% | [3] -7.05% | [4] 23.1% | [5] 4.8% | [6] 14.4%

COc1ccc(C(CC(=O)O)CC(=O)O)cc1[N+](=O)[O-]
inactive: [1] 0.75% | [2] -1.7% | [3] -2.1% | [4] -6.2% | [5] 15.9% | [6] 10.8%

CC(=O)OC(C(=O)O)C(OC(C)=O)C(OC(C)=O)C(=O)O (configuration not stated)
inactive: [1] 21.5% | [2] 19.2% | [3] 13.8% | [4] -5.85% | [5] 5.7% | [6] 8.4%

CC1(C)C(=O)/C=C\C(=O)C(C)(C)C(=O)/C=C\C(=O)C(C)(C)C2=CC=C(O2)C(C)(C)C(=O)/C=C\C1=O
inactive: [1] 14.9% | [2] 12.2% | [3] -2.4% | [4] 20.9% | [5] 7.9% | [6] 14.4%

Cc1cc(CC(N)C(=O)O)ccc1O (configuration not stated)
inactive: [1] -0.65% | [2] 7.05% | [3] -6% | [4] -6.85% | [5] 0.5% | [6] -16.6%

O=C1C=C(Nc2ccc(Cl)cc2C(=O)c2ccccc2)c2ccccc2C1=O
inactive: [1] 3% | [2] -11.7% | [3] -6.9% | [4] 22.2% | [5] -6.55% | [6] -2.9%

O=C1Nc2ccccc2C1(N1CCCCC1)N1CCCCC1
inactive: [1] 35.9% | [2] 21.9% | [3] 18.5% | [4] 7.9% | [5] 33.6% | [6] 26.6%

CON1C(=O)c2ccccc2C1=O
inactive: [1] 1.15% | [2] 4% | [3] -7.85% | [4] -4.6% | [5] -22.4% | [6] -9.3%

COc1ccc(C2OC3=C(Nc4ccc(Cl)cc4N3)C2=O)c(OC)c1 (configuration not stated)
inactive: [1] -9.1% | [2] -30.9% | [3] -28.1% | [4] -29.9% | [5] -42.2% | [6] -28.8%

CN(C)CCNC(=O)c1cc([N+](=O)[O-])cn1C
inactive: [1] 10.9% | [2] -1.4% | [3] 9.15% | [4] 7.65% | [5] 1.25% | [6] -68.2%

CCn1c(=O)c2[nH]c(Br)nc2n(CC)c1=O
inactive: [1] 1.95% | [2] -0.6% | [3] 5.95% | [4] -6.85% | [5] 0.3% | [6] -9.45%

OC1C=CC2CCC1C2 (configuration not stated)
inactive: [1] -4.85% | [2] 7.15% | [3] -16.4% | [4] 6% | [5] 10.8% | [6] 5.2%

CCC(O)C(=O)O (configuration not stated)
inactive: [1] -28.6% | [2] -26.8% | [3] -20.9% | [4] -11.2% | [5] -9.9% | [6] -27.4%

NC(=O)c1cccc[n+]1[O-]
inactive: [1] -6.25% | [2] 7.25% | [3] -12.6% | [4] 6.05% | [5] 19.6% | [6] 1.3%

CCCN=C(NNC(N)=O)C(C)=O
inactive: [1] 24.9% | [2] 7.9% | [3] -4.35% | [4] 5.55% | [5] 15.7% | [6] -1.45%

CCOC(=O)c1[nH]c(CC(=O)O)c(C(=O)OC)c1C
inactive: [1] 8.25% | [2] 14.8% | [3] 19.1% | [4] -3.5% | [5] 26.5% | [6] 7.3%

N#C/C(=C/N1C(=O)/C(=C/c2ccc([N+](=O)[O-])cc2)SC1=S)C(N)=O
inactive: [1] 45% | [2] 56.5% | [3] 63.4% | [4] 54.3% | [5] 45% | [6] 42%

O=C(c1cc(O)c(O)c(O)c1)c1ccc(O)c(O)c1O
inactive: [1] 12.9% | [2] 5.95% | [3] 11.3% | [4] 5.2% | [5] 14.1% | [6] 32.8%

CC(C)[Si]1(C(C)C)OCC2OC(n3c(C(=O)c4ccccc4)cc(=O)[nH]c3=O)CC2O[Si](C(C)C)(C(C)C)O1 (configuration not stated)
inactive: [1] -2.2% | [2] 5.7% | [3] 17.5% | [4] 24.4% | [5] 17.9% | [6] 6.35%

N#CC(c1ccccc1)N(CCc1ccccc1)C(=O)c1ccccc1 (configuration not stated)
inactive: [1] -3.7% | [2] 1.7% | [3] -23.4% | [4] -18.7% | [5] -27.8% | [6] -48.2%

O=C1NCC2(CCCCCC2)O1
inactive: [1] 5.15% | [2] -0.65% | [3] 13.2% | [4] 4.95% | [5] -3.9% | [6] 6.15%

c1ccc(C2(c3ccccc3)c3ccccc3-c3ccccc32)cc1
inactive: [1] -16.2% | [2] 17.4% | [3] 20.3% | [4] -17.9% | [5] -26.9% | [6] 2.2%

CN(CCC#N)c1ccc(/C=C(\C#N)c2ccc(Br)cc2)cc1
inactive: [1] 12.2% | [2] -23.8% | [3] 13.6% | [4] -12% | [5] -0.85% | [6] -18.9%

N#CC(Nc1ccccc1)c1ccc(C(C#N)Nc2ccccc2)cc1 (configuration not stated)
inactive: [1] 3.2% | [2] 8.2% | [3] -45.2% | [4] -21.1% | [5] -16.2% | [6] -34.2%

CCOC(=O)C(Cl)Cc1ccccc1 (configuration not stated)
inactive: [1] 4.75% | [2] 13.4% | [3] 13.4% | [4] 5.45% | [5] -5.15% | [6] 1.9%

BrCCC1(CCBr)CCCCC1
inactive: [1] 54% | [2] 39.4% | [3] 44.6% | [4] 24.9% | [5] 48.6% | [6] 57.8%

CC(=O)c1c2c(cc3c1CCC3)CCC2
inactive: [1] -15.4% | [2] -47.2% | [3] -20.1% | [4] -26% | [5] -21.7% | [6] -0.8%

CNCSc1ccccc1
inactive: [1] -6.6% | [2] -19.9% | [3] -1.75% | [4] -11.6% | [5] -30.1% | [6] -1.45%

CC(=O)Nc1ccc(S(=O)(=O)N/N=c2/sc3ccccc3n2C)cc1
inactive: [1] -11.3% | [2] -12.4% | [3] 16% | [4] 20.5% | [5] 13.8% | [6] -4%

CC1N=C(SCc2ccc(Cl)cc2)N2C(C)N=C(SCc3ccc(Cl)cc3)N12 (configuration not stated)
inactive: [1] -12.7% | [2] -40% | [3] 5.8% | [4] 2.7% | [5] 5.6% | [6] -6.95%

COC(=O)C(CC(=O)[C@H]1CC[C@H]2[C@@H]3CC[C@H]4C[C@@H](OC(C)=O)CC[C@]4(C)[C@H]3CC[C@]12C)OC(C)=O (some centres not stated)
inactive: [1] 51.5% | [2] 40.9% | [3] 57.5% | [4] 53% | [5] -2.7% | [6] 44.2%

COc1ccc(CC2CC(Cc3ccc(OC)c(OC)c3)C(=O)O2)cc1OC (configuration not stated)
inactive: [1] -33.9% | [2] 15.7% | [3] -23.4% | [4] -33.2% | [5] 3.95% | [6] 2.85%

CCOC(=O)c1nc(SC)sc1NC(=O)c1ccc(OC)cc1
inactive: [1] 12.8% | [2] -7.3% | [3] 13.1% | [4] 6.2% | [5] 17.7% | [6] -4.65%

COC(=O)C(=O)C1(c2ccccc2)CCCC(CN(C)C)=C1O (configuration not stated)
inactive: [1] 3.35% | [2] -0.15% | [3] 2.65% | [4] -4.95% | [5] -2.65% | [6] -12.7%

O=C1/C(=C/c2ccco2)CC/C1=C\c1ccco1
inactive: [1] 23.4% | [2] 15% | [3] 29% | [4] -18.1% | [5] 14.1% | [6] 44.5%

CC(C)C(N)(C(=O)O)c1ccccc1 (configuration not stated)
inactive: [1] -19.7% | [2] -20.2% | [3] -51.5% | [4] -73.4% | [5] -14.9% | [6] -24.9%
